# GLS inh = qHTS for Inhibitors of Glutaminase (GLS); AID 624170, 2012; 410,000 compounds, 0.21% hits; Glutaminase kidney isoform, mitochondrial (Homo sapiens), O94925; Potency, µM (series often up to 45.5 µM), without a hit: at the top dose activity change, negative = inhibition, usual class: inhibitors; GLS enzymatic activity, qHTS titration; note: % is set by controls: 0 for no effect and ±100 for the full control effect
# Target sequence (O94925 whole entry, looked up, canonical isoform): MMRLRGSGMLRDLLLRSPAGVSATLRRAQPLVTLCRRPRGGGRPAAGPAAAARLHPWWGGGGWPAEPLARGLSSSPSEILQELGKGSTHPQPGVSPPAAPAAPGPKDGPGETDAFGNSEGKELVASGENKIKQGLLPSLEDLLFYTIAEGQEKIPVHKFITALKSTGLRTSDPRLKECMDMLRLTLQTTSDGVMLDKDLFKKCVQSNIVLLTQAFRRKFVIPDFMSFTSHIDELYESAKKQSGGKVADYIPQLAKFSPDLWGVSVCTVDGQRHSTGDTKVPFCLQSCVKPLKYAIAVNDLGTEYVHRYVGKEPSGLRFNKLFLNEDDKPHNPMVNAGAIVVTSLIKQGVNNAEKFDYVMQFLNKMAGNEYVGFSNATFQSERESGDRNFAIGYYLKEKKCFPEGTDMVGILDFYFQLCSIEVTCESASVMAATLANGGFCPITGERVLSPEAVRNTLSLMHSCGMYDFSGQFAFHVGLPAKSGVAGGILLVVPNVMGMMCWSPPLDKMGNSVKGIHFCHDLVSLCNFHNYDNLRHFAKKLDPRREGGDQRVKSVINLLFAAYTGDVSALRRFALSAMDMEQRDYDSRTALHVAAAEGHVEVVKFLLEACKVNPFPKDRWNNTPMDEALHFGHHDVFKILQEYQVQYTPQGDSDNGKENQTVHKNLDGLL
#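 hKGA in 45 mM KH2PO4 (pH 8.2), 0.02% Tween-20 with compound, then 1mM L-Glutamine (stock as added) plus glutamate oxidase/HRP/Amplex red coupling mix. Fluorescence read initially and after 30 min at RT; signal change reflects glutamate formation.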
# BAZ2B inh = qHTS Assay for Inhibitors of BAZ2B | AlphaScreen BAZ2B-H3K14Ac peptide displacement | Potency, µM (top dose mostly 114 µM), for the others: at the highest dose activity change, negative = inhibition, most hits filed as inhibitors | AID 504333, 2011 | Bromodomain adjacent to zinc finger domain protein 2B (Homo sapiens), Q9UIF8 | 360,000 compounds, 4.4% hits; note: % is set by controls: 0 for no effect and ±100 for the full control effect; nearly all actives have a fitted effect of over 60% in size
#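 AlphaScreen luminescence quantifies BAZ2B engagement of H3K14Ac peptide; the protein and biotinylated peptide are both at 50 nM final, buffer PBS pH 7.4 with 0.01% Tween-20, all steps at room temperature.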
# G9a block = qHTS Assay for Inhibitors of Histone Lysine Methyltransferase G9a. G9a H3K9 monomethylation, AlphaScreen, 2 h. Histone-lysine N-methyltransferase EHMT2 (Homo sapiens), Q96KQ7. Potency, µM (titrated, usually from 102 µM), for inactives: at the top dose activity, negative = inhibition, most hits filed as inhibitors. 350,000 compounds, 8.8% hits; note: % is set by controls: 0 for no effect and ±100 for the full control effect; nearly all actives have a fitted effect of over 75% in size
#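 AlphaScreen detection with an anti-monomethyl H3K9 antibody quantified product after a 2 h room-temperature reaction containing 500 nM biotinylated H3K9 peptide, 20 µM SAM and 20 nM enzyme, which had been preincubated 15 min with compound.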
# JMJD2A Tudor = qHTS Assay for Inhibitors of JMJD2A-Tudor Domain; AlphaScreen JMJD2A-Tudor / H3K4me3 peptide binding; Potency, µM (top dose mostly 114 µM), for inactives: top-dose activity change, negative = inhibition, hits mostly inhibitors; 390,000 compounds, 4.4% hits; Lysine-specific demethylase 4A (Homo sapiens), O75164; note: % is set by controls: 0 for no effect and ±100 for the full control effect; nearly all actives have a fitted effect of over 50% in size
# HP1b chromo inh = HTS for Inhibitors of HP1-beta Chromodomain Interactions with Methylated Histone Tails; AlphaScreen HP1-beta / biotin-H3K9me3 peptide binding; AID 540317, 2011; 390,000 compounds, 0.56% hits; Chromobox protein homolog 1 (Homo sapiens), P83916; Potency, µM (top dose mostly 114 µM), for inactives: top-dose activity change, negative = inhibition, actives largely listed as inhibitors; note: nearly all actives have a fitted effect of over 70% in size
#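 AlphaScreen: HP1-beta (50 nM) preformed 30 min with biotin-H3(1-18)K9me3 peptide (50 nM) in PBS pH 7.4, 0.01% Tween-20. Compound added for 30 min at RT, then streptavidin donor/nickel chelate acceptor beads (10 ug/mL) for 30 min.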
# The depositor's hits bear a star; ? = inconclusive; / = no result given; ! = a repeat was not active; [ ] = dose if it differs, or a comment. Sampled rows, rich in hits. Any-hit rate of the full collection: about 10%. Calls come from the whole dose curve; as a rule, active = well fitted curve in the direction sought with a large enough effect; inconclusive = small, poorly fitted or top-dose-only effect, or another doubt; inactive = no such curve, though single readings can be large; an effect the other way counts as inactive or inconclusive. Potency is the fitted concentration of half-maximal effect.
SMILES,GLS inh,BAZ2B inh,G9a block,JMJD2A Tudor,HP1b chromo inh
BrCC(Br)C1CCC(Br)C(Br)C1 (centres undefined),-2%,169%,-21%[0.501 µM],99%,141%
CN1C(=O)N(C)C(=O)C2(Cc3cc(NC(=O)c4ccccc4Cl)ccc3N3CCCC32)C1=O (centres undefined),2%,-11%,/,?,41%
CNc1ccc2oc(C[C@@H]3OC4(CC[C@@H]3C)O[C@H]([C@@H](C)C(=O)c3ccc[nH]3)[C@H](C)C[C@H]4C)nc2c1C(=O)O (some centres undefined),/,/,16µM*,/,/
C=CCn1c(O)c(C(C)=NC(C)c2ccccc2)c(=O)[nH]c1=O (centres undefined),1%,-15%,13%,-23%,33%
CC1CCCCC1n1c(-c2cccnc2)n[nH]c1=S (centres undefined),-1%,-6%,14µM*,7.1µM*,54%
CC1(C)NCCN2C(=O)CSC21 (centres undefined),2%,-22%,79µM*,-9%,53%
Clc1ccc(C(c2ccc(Cl)cc2)n2cc[n+](CC(OCc3ccc(Cl)cc3Cl)c3ccc(Cl)cc3Cl)c2)cc1 (centres undefined),14µM*,-38%,18µM*!,50µM*,0%
Cc1cc(/C=C2\C(=O)NC(=O)N(c3cccc(F)c3)C2=O)c(C)n1-c1ccc(C(=O)O)c(Cl)c1,?,?,35µM*,-35%,4%
CC(=O)N1CCN(c2ccc([N+](=O)[O-])cc2C=C2C(=O)NC(=O)NC2=O)CC1,8%,13%,40µM*,0%,39%
CC(Cc1ccccc1)/[N+]([O-])=C\c1ccc(C(F)(F)F)cc1 (centres undefined),-8%,-5%,4%[2.33 µM],1%,97%
CN1C(=O)C(=Cc2ccccc2OCc2ccc(Cl)cc2)C(=O)N(C)C1=O,1%,9%,-14%[59 µM],4%,24%
O=C(O)C(O)(c1ccccc1)C1CCCCC1 (centres undefined),-1%,-27%,4%,-12%,26%
CCCC1(CC(C)CC)C(=O)NC(=O)NC1=O (centres undefined),0%,/,/,/,/
C[C@]12CCC(=O)C=C1CCC1C2CC[C@@]2(C)C1CC[C@@H]2O (some centres undefined),-10%,/,/,-21%,18%
CCn1ncc(-c2ccnc3cc(C(=O)O)nn23)c1C,3.2µM*,32µM*,?,25µM*,15%
CC(N)Cc1cn(Cc2ccccc2)c2ccccc12 (centres undefined),6%,-30%,?,79µM*,-22%
CC(C)C(OC(=O)c1ccco1)C(=O)NCc1ccco1 (centres undefined),11%,-5%,0%[59 µM],79µM*,?
C[C@H](CO)N1C[C@H](C)[C@@H](CN(C)C(=O)Oc2ccc3ccccc3c2)OCc2cnnn2CCCC1=O,6%,/,/,/,/
O=C(NC12CC3CC(CC(C3)C1)C2)OC1CN2CCC1CC2 (centres undefined),?,0%,-26%,-14%,15%
CCn1ccnc1CN1CCCC(C(=O)c2ccc(OC)cc2OC)C1 (centres undefined),-16%,-4%,7%,-16%,24%
CN1C(=O)C(=Cc2ccc(N3CCOCC3)o2)C(=O)N(C)C1=S,7%,?,-4%,-19%,-22%
COc1ccc(CCNCc2ccc(C)s2)cc1OC,-14%,-18%,-28%,-23%,5%
Cc1cc(/C=C2/C(=O)NC(=O)N(c3ccccc3)C2=O)c(C)n1-c1ccc(F)cc1,-1%,/,/,-18%,15%
CCN(CCCl)c1cc(CN(C)C)cc(NC(=O)c2ccc(C(=O)Nc3cc(CN(C)C)cc(N(CC)CCCl)c3)cc2)c1,13%,/,/,13µM*,10µM*
CC(N)Cc1ccccc1Sc1ccc(O)cc1 (centres undefined),/,-5%[57.1 µM],35µM*,/,/
SMILES,GLS inh,BAZ2B inh,G9a block,JMJD2A Tudor,HP1b chromo inh
Cc1cc(N2C(=O)C3CCCN3C2c2ccccc2)no1 (centres undefined),-8%,?,?,28µM*,-25%
Cc1[nH]c2c(C(F)(F)F)cccc2c1CCN,15%,?,-24%[59 µM],-27%,-7%
COc1ccccc1CCNCc1ccc(OC)c(OC)c1OC,3%,40µM*,/,20µM*,-35%
CC(=O)OC1CCC23C(=O)OC45CCC(C6=CC(=O)OC6)C4(C)CCC2C5CCC3(O)C1 (centres undefined),/,/,-31%[2.33 µM],/,/
NCCc1c(Cc2ccccc2)[nH]c2ccccc12,0%,/,/,-20%,-7%
CN1CC(C(=O)c2ccc([N+](=O)[O-])cc2)C(c2ccc(Cl)cc2)C1 (centres undefined),-13%,?,21%[2.33 µM],45µM*,?
O=C1CC(=O)N(c2cccc(Cl)c2)C(=O)N1,8%,?,-29%[12.7 µM],-21%,22%
CCOc1cc(/C=C2\C(=O)NC(=O)N(CCc3ccc(F)cc3)C2=O)ccc1O,-8%,-17%,40µM*,-4%,27%
O=[N+]([O-])c1cccc(CN2CCN(Cc3ccc(Cl)cc3)CC2)c1,1%,20µM*,3.5µM*,0.79µM*,?
NC(N)=NN=C(/C=C/c1ccc([N+](=O)[O-])o1)/C=C/c1ccc([N+](=O)[O-])o1,-4%,/,?,/,/
CN1CCc2cc(O)cc3c2C1Cc1ccc(O)c(O)c1-3 (centres undefined),/,/,0.71µM*,/,/
CCOC(=O)Cn1c(C)[n+](C)c2cc(Cl)c(Cl)cc21,0%,-1%,45µM*,28µM*,2%
COc1cc(C)c(CN2CCN(c3ccccc3)CC2)cc1C,21%,?,?,3.2µM*,-58%
O=C(O)CN1C(=O)CN=C(c2ccccn2)c2cc(Cl)ccc21,-1%,50µM*,-32%,25µM*,49%
CCOP(=O)(C1=C(O)C(=O)C(C(C)(C)C)=CC1=O)c1ccccc1 (centres undefined),28%,-24%,56µM*,-21%,17%
Cc1cccc(-n2c(CC3C(=O)Nc4ccc(C)cc43)nc3ccccc3c2=O)c1 (centres undefined),7%,-31%,?,-31%,11%
O=C1NC(=O)N(Cc2ccccc2)C(=O)/C1=C/N1CCCc2ccccc21,7%,?,7.9µM*,?,7%
COc1ccc(C2C([N+](=O)[O-])=C(N)Oc3c2c(=O)oc2ccccc32)cc1 (centres undefined),/,0%,4%[59 µM],/,/
